# Data reported in PubChem BioAssay AID2284129 (EPA ToxCast).
# The source made the active and inactive calls. Rule for the calls: active = hit-call score of the fitted dose curve at least 0.9, where 1 is the maximum; inactive = score below 0.9.
# Biological target: human Cyclooxygenase COX2, PTGS2 (gene 5743) (UniProt P35354)
# Assay: ERF_FR_ENZ_hPTGS2: Eurofins (ERF) Enzymatic LeadHunter Assay for human Cyclooxygenase COX2, conducted at France lab site
# Experimental: ERF_FR_ENZ_hPTGS2 is a biochemical, single-readout assay that uses extracted gene-proteins in a cell-free assay. Measurements were taken 0.083 hour after chemical dosing in a 96-well plate. See COX2 Human Cyclooxygenase Enzymatic Assay, Cerep.ERF_FR_ENZ_hPTGS2 is an assay component calculated from the ERF_FR_ENZ_hPTGS2 assay. It is designed to measure enzyme activity using a type of enzyme reporter as detected by fluorescence intensity with fluorimetry technology.Data from the assay component ERF_FR_ENZ_hPTGS2 was analyzed at the assay endpoint, ERF_FR_ENZ_hPTGS2, in the positive analysis fitting direction relative to DMSO as the negative control and baseline of activity. Using a type of enzyme reporter, loss-of-signal activity can be used to understand changes in binding as they relate to gene PTGS2. To generalize the intended target to other relatable targets, this assay endpoint is annotated to the stress response intended target family, where the subfamily is cyclooxygenase.
# Human cells are incubated for 5 minutes at room temprature with Arachidonic acid (1.2uM) + ADHP (25 uM) as sunstrate and ns-398 as control inhibitor. Test Sample Requirements: Minimum for 1) Screen: 60 ul of 10 mM stock -OR- 1 mg (pre-weighed) for 10 uM final testing. 2) Dose Response: 90 ul of 10 mM stock -OR- 1 mg (pre-weighed) for a top concentration at 10 uM.
# human Cyclooxygenase COX2, PTGS2 (gene 5743), sequence (P35354 whole entry, looked up): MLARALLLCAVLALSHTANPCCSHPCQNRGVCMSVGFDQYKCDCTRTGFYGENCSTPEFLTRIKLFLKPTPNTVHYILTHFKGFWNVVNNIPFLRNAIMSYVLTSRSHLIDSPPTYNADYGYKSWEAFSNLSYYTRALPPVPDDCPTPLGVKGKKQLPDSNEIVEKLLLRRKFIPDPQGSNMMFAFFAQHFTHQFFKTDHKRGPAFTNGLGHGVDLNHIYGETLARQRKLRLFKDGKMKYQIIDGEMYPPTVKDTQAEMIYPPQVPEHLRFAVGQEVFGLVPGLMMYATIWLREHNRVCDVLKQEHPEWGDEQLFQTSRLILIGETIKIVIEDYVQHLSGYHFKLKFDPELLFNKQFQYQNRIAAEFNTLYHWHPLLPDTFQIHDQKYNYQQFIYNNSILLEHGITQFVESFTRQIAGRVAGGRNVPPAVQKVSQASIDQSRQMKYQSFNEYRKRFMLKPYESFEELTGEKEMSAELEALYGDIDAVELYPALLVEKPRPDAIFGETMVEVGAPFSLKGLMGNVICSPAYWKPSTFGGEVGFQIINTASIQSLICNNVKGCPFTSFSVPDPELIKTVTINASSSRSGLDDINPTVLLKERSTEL
row,SMILES,AC50
1,COc1cc(CCC(=O)CC(=O)CCc2ccc(O)c(OC)c2)ccc1O,274 nM (active)
